For 41 molecules, inhibition results are on record in PubChem BioAssay AID485273 (Sanford-Burnham Center for Chemical Genomics, 2010).

Each structure is given as a SMILES string. Screen size: about 330,000 compounds; about 1,500 (0.45%) were called active. What follows is part of a selection rich in actives, with near analogues and random picks from the rest. Unmarked numbers belong to inactive results. No stated cut-off is given here; in the data, active means inhibition above about 45% (passing the limit was not always enough); inconclusive means no clear call, values can overlap the other calls.

Sequence of Ubiquitin-conjugating enzyme E2 N (Homo sapiens) (P61088 whole entry, looked up): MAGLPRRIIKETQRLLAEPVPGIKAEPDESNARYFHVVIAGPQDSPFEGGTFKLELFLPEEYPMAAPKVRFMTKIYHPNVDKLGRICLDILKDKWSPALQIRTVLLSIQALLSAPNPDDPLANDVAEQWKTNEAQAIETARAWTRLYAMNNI

The test has as its target Ubiquitin-conjugating enzyme E2 N (Homo sapiens) (UniProt P61088). Description: blockers of UBC13 ubiquitin chain synthesis – biochemical, TR-FRET, uHTS, primary screen (AID 485273). The note with it: UBC13 polyubiquitin chain formation, at 20 µM, hits give high values. A general note: In TR-FRET formats the signal depends on donor and acceptor labels being close together.
One may read the inhibition as the relative decrease from the control value, in per cent. Regarding `COC(=O)/C(=C1\Oc2ccc(C(C)(C)C)cc2S1)C(F)(F)F`, the inhibition is -10.5%.

For the molecule `CCOc1ccc(N(CC(=O)NCCc2ccc(OC)cc2)S(C)(=O)=O)cc1`, the inhibition was 3.8%.

Turning to `CCCCN(C)CCCNC(=O)c1cc(-c2cccs2)nc2ccccc12`, the inhibition is 48.3% (active).

For `COc1ccc(NC2=CC(=S)NC(C)(C)C2)cc1`, the inhibition was -9.8%.

With `Cc1ccc(NC2=C(Cl)C(=O)OC2OC(=O)c2ccccc2C)cc1` (stereo unspecified), the inhibition is 53.9% (active).

With `C#CCOCCOCCOCCNc1nc(N2CCN(C(=O)[C@H](Cc3ccc(O)cc3)n3cc(C(N)CC(C)C)nn3)CC2)nc(N2CCN(C(=O)[C@H](CCC(=O)O)n3cc(C(N)[C@H](C)CC)nn3)CC2)n1` (stereo partly specified), the inhibition is -7.8%.

For `CC1(C)Cc2ccccc2-c2[nH]c(=S)[nH]c(=O)c21`, the inhibition is 62.2% (active).

Take `CCCCN(CCCC)CCC(O)c1cc2c(Cl)cc(Cl)cc2c2cc(C(F)(F)F)ccc12` (stereo unspecified): the inhibition was 51.7% (active).

`CCOC(=O)[C@@H]1[C@H]2COc3cc(OC)ccc3[C@@H]2N2C(=O)N(c3cccc(C)c3)C(=O)[C@@]12C`: the inhibition is -7.1%.

With `COc1ccc2sc(N(CCCN(C)C)C(=O)c3ccc(S(=O)(=O)N(C)C4CCCCC4)cc3)nc2c1`, the inhibition is 15.5%.

As for `CN(C)CC(O)COc1ccc(C(C)(C)c2ccc(OCC(O)CN(C)C)cc2)cc1` (stereo unspecified), the inhibition was 59.2% (active).

Turning to `O=C(Nn1cnnc1)c1cc(Cl)ccc1Cl`, the inhibition was -7.5%.

Turning to `c1ccc(CCC2=NCCn3cccc32)cc1`, the inhibition was -3.6%.

Turning to `CN(C(=O)CSc1nnc(-c2ccc(C(C)(C)C)cc2)n1C)C1CCS(=O)(=O)C1` (stereo unspecified), the inhibition is -4.3%.

With `CC(=O)c1ccc(NC(=O)c2sc3nc4n(c(=O)c3c2C)CCCCC4)cc1`, the inhibition is -6.8%.

For `Cc1cccc(Nc2nc(NCCO)nc(N3CCCC3)n2)c1`, the inhibition is 11.1%.

Consider `C=CCN1C(=O)C(Cc2ccc(OCC)cc2)SC1=Nc1ccc(C(=O)O)cc1` (stereo unspecified), for which the inhibition is 7.8%.

Take `CCCC[C@@H]1CN=C(N)N1CCCC`: the inhibition was -4.4%.

With `O=S(=O)(NC1CCCC1)c1ccc(-n2cnnn2)cc1`, the inhibition was 0.2%.

Turning to `OCC1(CCOc2ccccc2)CCN(Cc2cn[nH]c2-c2ccccc2)CC1`, the inhibition was 2.5%.

`CC(c1ccco1)N(C(=O)COc1ccccc1[N+](=O)[O-])c1ccccn1` (stereo unspecified): the inhibition was -13.5%.

`COc1cccc2sc3cc(NCC[C@@H]4CCCN4C)ccc3c(=O)c12`: the inhibition is 45.1% (active).

Consider `CC1(C)CC(=O)c2sc(N)nc2C1`, for which the inhibition was -5.4%.

With `CCOc1ccc(/C=N/NC(N)=S)cc1`, the inhibition is -0.6%.

`CC(OC(=O)CN1C(=O)C2CCCCC2C1=O)C(=O)Nc1ncc(Cl)cc1Cl` (stereo unspecified): the inhibition is -6.5%.

On to `CCCCNc1nc2c(c(=O)n(C)c(=O)n2C)n1Cc1cccc(OC)c1`, for which the inhibition was 21.5%.

With `COc1ccc(-c2sc3ccc(OC)cc3c2C#Cc2ccccn2)cc1`, the inhibition is 29.9%.

For `C=CCNC(=O)/C(=C\c1cccc([N+](=O)[O-])c1)NC(=O)c1ccccc1`, the inhibition was 5.9%.

On to `Cc1ccccc1C(=O)OC1OC(=O)C(Cl)=C1Nc1ccccc1` (stereo unspecified), for which the inhibition is 78% (active).

As for `CN(C)CCCN(C(=O)c1ccc(S(=O)(=O)N2CCCc3ccccc32)cc1)c1nc2ccc(F)cc2s1`, the inhibition is 37.2%.

Take `CCCCC(=O)Nc1ccc(C(=O)Nc2cc(C(F)(F)F)ccc2Cl)cc1`: the inhibition was -15%.

For the molecule `Cc1c(CN2CCC(CO)(CCOc3ccccc3)CC2)[nH]c2ccc(Cl)cc12`, the inhibition is 72.1% (active).

As to `COc1ccc(C(CNC(=O)c2cccc(NS(=O)(=O)c3ccc(C)c(F)c3)c2)N2CCCC2)cc1` (stereo unspecified), the inhibition was 55.5% (active).

With `CCc1ccc(NC(=O)C(C)OC(=O)/C=C/c2cccc([N+](=O)[O-])c2)cc1` (stereo unspecified), the inhibition is -15.4%.

As for `CN(C)c1nc(-c2cccnc2)nc(-c2ccc(Cl)cc2)c1C#N`, the inhibition was -0.5%.

Consider `CC(=O)NCCNC(=O)c1cc(-c2cccc3ccccc23)nc2ccccc12`, for which the inhibition is 8.4%.

Take `COc1cc(NC(=O)c2ccc(CNc3c(N4CCCC4)c(=O)c3=O)cc2)cc(OC)c1OC`: the inhibition was -3.8%.

For `CC(C)(CCl)C(=O)Nc1ccc(Sc2ccc(F)cc2)cc1`, the inhibition was 7.4%.

Take `CCn1c(SCC(=O)NCC2CCCO2)nc2ccccc21` (stereo unspecified): the inhibition was 5.4%.

For the molecule `S=C(Cc1ccc(Cl)cc1)N1CCOCC1`, the inhibition is 4.3%.

As for `COc1ccc(N(C(=O)c2snc(C(N)=O)c2N)C(C(=O)NC2CCCC2)c2ccc(C)o2)c(OC)c1` (stereo unspecified), the inhibition was 12.9%.
